PubChem BioAssay AID1159580 (chemical genetic matrix, 2015)
Out of some 5,500 compounds screened, about 2,000 (36%) were called active. About 18% were inconclusive and are not listed. No stated cut-off is given here; in the data, active means normalized growth mostly below about 0.91 (no sharp cut-off); inconclusive means no clear call, values can overlap the other calls; inactive means mostly above about 0.92. The list shows a part of the results.

Experiment: chemical genetic growth profiling, strain panel (AID 1159580);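 further: tested at 20 µM; growth read once vehicle control cultures reached saturation at 30 °C; 1 = growth at the plate median or of vehicle wells; lower values mean less growth of the strain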
Conditions: growth OD

Measured: normalized growth

C=C[C@H]1CN2CC[C@H]1C[C@@H]2[C@H](O)c1ccnc2ccccc12
inactive: S. cerevisiae deletion strains, locus YKL009W, strain mrt4, active compounds read low 0.976 | S. cerevisiae deletion strains, locus YKL068W, active compounds read low 0.979 | S. cerevisiae deletion strains, locus YKL085W, strain MDH1 (second series), active compounds read low 0.972 | S. cerevisiae deletion strains, locus YKL085W, strain MDH1, active compounds read low 0.972 | S. cerevisiae deletion strains, locus YKL160W, strain elf1, active compounds read low 0.991 | S. cerevisiae deletion strains, locus YKL190W, strain CNB1, active compounds read low 0.99 | S. cerevisiae deletion strains, locus YKR001C, strain vps1, active compounds read low 0.997 | S. cerevisiae deletion strains, locus YKR026C, strain gcn3, active compounds read low 0.991 | S. cerevisiae deletion strains, locus YKR091W, strain srl3, active compounds read low 0.979 | S. cerevisiae deletion strains, locus YLL001W, strain dnm1, active compounds read low 0.989 | S. cerevisiae deletion strains, locus YLL026W, active compounds read low 0.995 | S. cerevisiae deletion strains, locus YLL041C, strain sdh2, active compounds read low 0.987 | S. cerevisiae deletion strains, locus YLR027C, strain aat2, active compounds read low 0.992 | S. cerevisiae deletion strains, locus YLR039C, strain RIC1, active compounds read low 0.98 | S. cerevisiae deletion strains, locus YLR058C, strain SHM2, active compounds read low 0.992 | S. cerevisiae deletion strains, locus YLR102C, strain apc9, active compounds read low 0.988 | S. cerevisiae deletion strains, locus YLR113W, strain HOG1, active compounds read low 0.967 | S. cerevisiae deletion strains, locus YLR221C, strain rsa3, active compounds read low 1.02 | S. cerevisiae deletion strains, locus YLR258W, strain gsy2, active compounds read low 0.991 | S. cerevisiae deletion strains, locus YLR262C, strain YPT6 (second series), active compounds read low 1.01 | S. cerevisiae deletion strains, locus YLR262C, strain YPT6, active compounds read low 0.983 | S. cerevisiae deletion strains, locus YLR268W, strain sec22, active compounds read low 0.937 | S. cerevisiae deletion strains, locus YLR320W, strain mms22, active compounds read low 0.998 | S. cerevisiae deletion strains, locus YLR330W, strain CHS5, active compounds read low 0.986 | S. cerevisiae deletion strains, locus YLR342W, strain FKS1 (second series), active compounds read low 1.11 | S. cerevisiae deletion strains, locus YLR342W, strain FKS1, active compounds read low 0.984 | S. cerevisiae deletion strains, locus YLR357W, strain rsc2, active compounds read low 0.976 | S. cerevisiae deletion strains, locus YLR370C, strain arc18, active compounds read low 0.994 | S. cerevisiae deletion strains, locus YLR371W, strain rom2, active compounds read low 0.977 | S. cerevisiae deletion strains, locus YLR384C, strain iki3, active compounds read low 0.995 | S. cerevisiae deletion strains, locus YLR418C, strain cdc73, active compounds read low 0.982 | S. cerevisiae deletion strains, locus YML016C, strain PPZ1, active compounds read low 0.999 | S. cerevisiae deletion strains, locus YML032C, strain rad52, active compounds read low 0.968 | S. cerevisiae deletion strains, locus YML120C, strain ndi1, active compounds read low 1.01 | S. cerevisiae deletion strains, locus YML124C, strain tub3, active compounds read low 0.986 | S. cerevisiae deletion strains, locus YMR058W, strain fet3, active compounds read low 0.982 | S. cerevisiae deletion strains, locus YMR078C, strain ctf18, active compounds read low 0.983 | S. cerevisiae deletion strains, locus YMR125W, strain sto1, active compounds read low 0.977 | S. cerevisiae deletion strains, locus YMR129W, active compounds read low 0.988 | S. cerevisiae deletion strains, locus YMR205C, strain PFK2, active compounds read low 0.988 | S. cerevisiae deletion strains, locus YMR223W, strain ubp8, active compounds read low 1.01 | S. cerevisiae deletion strains, locus YMR231W, strain pep5, active compounds read low 0.979 | S. cerevisiae deletion strains, locus YMR263W, strain SAP30, active compounds read low 0.989 | S. cerevisiae deletion strains, locus YMR307W, strain GAS1, active compounds read low 1.09 | S. cerevisiae deletion strains, locus YNL067W, strain RPL9B, active compounds read low 0.977 | S. cerevisiae deletion strains, locus YNL071W, strain lat1, active compounds read low 0.988 | S. cerevisiae deletion strains, locus YNL128W, strain TEP1, active compounds read low 0.982 | S. cerevisiae deletion strains, locus YNL153C, strain GIM3, active compounds read low 0.991 | S. cerevisiae deletion strains, locus YNL183C, strain NPR1, active compounds read low 0.951 | S. cerevisiae deletion strains, locus YNL209W, strain ssb2, active compounds read low 0.995 | S. cerevisiae deletion strains, locus YNL233W, strain BNI4, active compounds read low 0.985 | S. cerevisiae deletion strains, locus YNL248C, strain rpa49, active compounds read low 0.982 | S. cerevisiae deletion strains, locus YNL250W, strain rad50, active compounds read low 0.986 | S. cerevisiae deletion strains, locus YNL271C, strain bni1, active compounds read low 0.983 | S. cerevisiae deletion strains, locus YNL298W, strain CLA4, active compounds read low 0.985 | S. cerevisiae deletion strains, locus YNL307C, strain MCK1, active compounds read low 0.992 | S. cerevisiae deletion strains, locus YNL322C, strain KRE1 (second series), active compounds read low 0.975 | S. cerevisiae deletion strains, locus YNL322C, strain KRE1, active compounds read low 0.992 | S. cerevisiae deletion strains, locus YNR049C, strain mso1, active compounds read low 0.986 | S. cerevisiae deletion strains, locus YNR052C, strain pop2, active compounds read low 0.992 | S. cerevisiae deletion strains, locus YOL006C, strain TOP1, active compounds read low 0.992 | S. cerevisiae deletion strains, locus YOL012C, strain htz1 1.51 | S. cerevisiae deletion strains, locus YOL147C, strain pex11, active compounds read low 0.979 | S. cerevisiae deletion strains, locus YOR001W, strain rrp6, active compounds read low 1.01 | S. cerevisiae deletion strains, locus YOR061W, strain CKA2, active compounds read low 0.986 | S. cerevisiae deletion strains, locus YOR069W, strain VPS5, active compounds read low 0.997 | S. cerevisiae deletion strains, locus YOR070C, strain gyp1, active compounds read low 1 | S. cerevisiae deletion strains, locus YOR080W, strain dia2, active compounds read low 0.985 | S. cerevisiae deletion strains, locus YOR083W, strain WHI5, active compounds read low 0.991 | S. cerevisiae deletion strains, locus YOR106W, strain vam3, active compounds read low 0.999 | S. cerevisiae deletion strains, locus YOR136W, strain idh2, active compounds read low 1 | S. cerevisiae deletion strains, locus YOR144C, strain elg1, active compounds read low 0.983 | S. cerevisiae deletion strains, locus YOR184W, strain ser1, active compounds read low 0.982 | S. cerevisiae deletion strains, locus YOR231W, strain MKK1, active compounds read low 0.983 | S. cerevisiae deletion strains, locus YOR265W, strain rbl2, active compounds read low 1 | S. cerevisiae deletion strains, locus YOR270C, strain vph1, active compounds read low 1 | S. cerevisiae deletion strains, locus YOR290C, strain snf2, active compounds read low 0.982 | S. cerevisiae deletion strains, locus YOR316C, strain cot1, active compounds read low 0.972 | S. cerevisiae deletion strains, locus YPL051W, strain arl3, active compounds read low 0.994 | S. cerevisiae deletion strains, locus YPL055C, strain LGE1, active compounds read low 0.997 | S. cerevisiae deletion strains, locus YPL078C, strain atp4, active compounds read low 0.99 | S. cerevisiae deletion strains, locus YPL106C, strain sse1, active compounds read low 0.967 | S. cerevisiae deletion strains, locus YPL240C, strain hsp82, active compounds read low 0.999 | S. cerevisiae deletion strains, locus YPL241C, strain CIN2, active compounds read low 0.989 | S. cerevisiae deletion strains, locus YPL256C, strain CLN2, active compounds read low 0.978 | S. cerevisiae deletion strains, locus YPR119W, strain clb2, active compounds read low 0.974 | S. cerevisiae deletion strains, locus YPR141C, strain kar3, active compounds read low 0.981 | S. cerevisiae deletion strains, locus YPR163C, strain tif3, active compounds read low 0.977 | S. cerevisiae deletion strains, locus YPR167C, strain met16, active compounds read low 0.979 | S. cerevisiae deletion strains, strain wtn01, active compounds read low 0.98 | S. cerevisiae strains, strain wild type, active compounds read low 1
